Laboratory results published in PubChem BioAssay AID1159580 (chemical genetic matrix, 2015).
Several values for one entry are separate records, joined by “and”; a condition that tells them apart may be missing. Equal values may be shown once. Screen size: about 5,500 compounds; about 2,000 (36%) were called active. Roughly 18% stayed inconclusive and do not appear here. Rule as the data show it: active = normalized growth mostly below about 0.91 (no sharp cut-off); inconclusive = no clear call, values can overlap the other calls; inactive = mostly above about 0.92. Some of the results follow.

Assay: chemical genetic growth profiling, strain panel (AID 1159580);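 also: tested at 20 µM; growth read once vehicle control cultures reached saturation at 30 °C; 1 = growth at the plate median or of vehicle wells; lower values mean less growth of the strain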
Settings: S. cerevisiae deletion strains, growth OD

Measured: normalized growth

C[C@@H]1CC[C@@]23CCC4(C)[C@@](C=CC5[C@@]6(C)CC[C@H](O)C(C)(C)C6CC[C@]54C)(OC2=O)C3[C@H]1C (some centres not stated)
inactive: locus YAL021C, strain ccr4, stronger effect = lower value 0.999 | locus YAL026C, strain drs2, stronger effect = lower value 1.01 | locus YAL030W, strain snc1, stronger effect = lower value 1 | locus YBL061C, strain skt5, stronger effect = lower value 1.06 | locus YBR009C, strain hhf1, stronger effect = lower value 1 | locus YBR021W, strain FUR4, stronger effect = lower value 0.999 | locus YBR023C, strain chs3, stronger effect = lower value 1.02 | locus YBR171W, strain sec66, stronger effect = lower value 1 | locus YBR229C, strain ROT2, stronger effect = lower value 1 | locus YBR231C, strain swc5, stronger effect = lower value 1.09 | locus YCL011C, strain gbp2, stronger effect = lower value 1 | locus YCL016C, strain dcc1, stronger effect = lower value 1.08 | locus YCL029C, strain bik1, stronger effect = lower value 1.02 | locus YCL061C, strain MRC1, stronger effect = lower value 0.991 | locus YCL069W, strain vba3, stronger effect = lower value 1.01 | locus YCR088W, strain abp1, stronger effect = lower value 1 | locus YDL005C, strain med2, stronger effect = lower value 1.01 | locus YDL035C, strain GPR1, stronger effect = lower value 1 | locus YDL040C, strain nat1, stronger effect = lower value 1.06 | locus YDL074C, strain BRE1, stronger effect = lower value 1.04 | locus YDL101C, strain DUN1, stronger effect = lower value 1.02 | locus YDL134C, strain PPH21, stronger effect = lower value 1.03 | locus YDL185W, strain tfp1, stronger effect = lower value 1.01 | locus YDL192W, strain arf1, stronger effect = lower value 1.05 | locus YDR001C, strain nth1, stronger effect = lower value 1.01 | locus YDR069C, strain doa4, stronger effect = lower value 0.985 | locus YDR101C, strain arx1, stronger effect = lower value 1.03 | locus YDR159W, strain sac3, stronger effect = lower value 1.1 | locus YDR162C, strain NBP2, stronger effect = lower value 1.04 | locus YDR195W, strain ref2 0.955 | locus YDR297W, strain sur2, stronger effect = lower value 1 | locus YDR318W, strain mcm21, stronger effect = lower value 1.01 | locus YDR334W, strain swr1, stronger effect = lower value 1 | locus YDR335W, strain msn5, stronger effect = lower value 1.01 | locus YDR388W, stronger effect = lower value 1.01 | locus YDR392W, strain spt3, stronger effect = lower value 1.02 | locus YDR502C, strain sam2, stronger effect = lower value 1 | locus YEL003W, strain gim4, stronger effect = lower value 0.99 | locus YEL037C, strain rad23, stronger effect = lower value 1.04 | locus YEL061C, strain CIN8 (second series), stronger effect = lower value 1 | locus YEL061C, strain CIN8, stronger effect = lower value 1.02 | locus YER015W, strain faa2, stronger effect = lower value 1 | locus YER110C, stronger effect = lower value 0.995 | locus YER111C, strain swi4, stronger effect = lower value 1.04 | locus YER155C, strain BEM2 (second series), stronger effect = lower value 0.967 | locus YER155C, strain BEM2, stronger effect = lower value 1.03 | locus YER167W, strain BCK2, stronger effect = lower value 1.01 | locus YFR010W, strain ubp6, stronger effect = lower value 1.02 | locus YGL078C, strain dbp3, stronger effect = lower value 1 | locus YGL086W, strain mad1, stronger effect = lower value 1.02 | locus YGL167C, strain pmr1, stronger effect = lower value 1.02 | locus YGL173C, strain kem1, stronger effect = lower value 0.991 | locus YGL227W, strain vid30, stronger effect = lower value 1 | locus YGL240W, strain doc1, stronger effect = lower value 0.99 | locus YGL248W, strain PDE1, stronger effect = lower value 1.03 | locus YGL253W, strain hxk2, stronger effect = lower value 1.03 | locus YGR078C, strain PAC10, stronger effect = lower value 1.03 | locus YGR135W, strain pre9, stronger effect = lower value 0.993 | locus YGR229C, strain SMI1, stronger effect = lower value 1.08 | locus YGR252W, strain gcn5, stronger effect = lower value 1.07 | locus YHR013C, strain ard1, stronger effect = lower value 1.06 | locus YHR027C, strain rpn1, stronger effect = lower value 1.01 | locus YHR030C, strain SLT2, stronger effect = lower value 1.03 and 1.01 | locus YHR079C, strain IRE1 (second series), stronger effect = lower value 0.998 | locus YHR079C, strain IRE1, stronger effect = lower value 0.999 | locus YHR129C, strain ARP1, stronger effect = lower value 1.03 | locus YHR142W, strain chs7, stronger effect = lower value 1.06 | locus YHR200W, strain rpn10, stronger effect = lower value 0.988 | locus YIL066C, strain RNR3, stronger effect = lower value 1.04 | locus YIL073C, strain SPO22, stronger effect = lower value 1.05 | locus YIL125W, strain kgd1, stronger effect = lower value 0.992 | locus YJL092W, strain hpr5, stronger effect = lower value 1.01 | locus YJL095W, strain BCK1 (second series), stronger effect = lower value 1.03 | locus YJL095W, strain BCK1, stronger effect = lower value 1.06 and 1.01 | locus YJL115W, strain asf1, stronger effect = lower value 1.03 | locus YJL129C, strain trk1, stronger effect = lower value 1.03 | locus YJL134W, strain LCB3, stronger effect = lower value 1.02 | locus YJL154C, strain vps35, stronger effect = lower value 1 | locus YJL164C, strain tpk1, stronger effect = lower value 1.01 | locus YJL166W, strain qcr8, stronger effect = lower value 1.01 | locus YJL187C, strain SWE1 (second series), stronger effect = lower value 1.01 | locus YJL187C, strain SWE1, stronger effect = lower value 0.996
active: locus YBR279W, strain paf1, stronger effect = lower value 1.09 [resistant] | locus YDR137W, strain rgp1, stronger effect = lower value 1.16 [resistant] | locus YER016W, strain bim1, stronger effect = lower value 1.17 [resistant] | locus YHR094C, strain hxt1, stronger effect = lower value 1.14 [resistant] | locus YIR030C, strain dcg1, stronger effect = lower value 1.18 [resistant]
